Assay outcomes from PubChem BioAssay.
The list is not random: actives were taken first. Their share in the collection is about 28%.
CD11b adhes enh: CD11b/CD18-fibrinogen binding enhancement | P05107+P11215 | K562 CD11b/CD18 adhesion to fibrinogen, ATPlite luminescence | activation, % at 10 µM | hit rate 0.07% among 93,000;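 active = 10 µM primary screen giving 50% or more activity, confirmed by 40% or more on retest at that dose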
CYP2C19 act: cytochrome P450 2C19 (human) activation; 96,000 tested, under 10 active; activation factor at 5 µM; P33261; recombinant CYP2C19, luciferin-H EGE luminescence; active compounds read high; 0 = fully inhibited enzyme, 1 = untreated enzyme;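 active = activation factor of at least 2 at 5 µM in the primary screen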
Target sequence (P33261 whole entry, looked up): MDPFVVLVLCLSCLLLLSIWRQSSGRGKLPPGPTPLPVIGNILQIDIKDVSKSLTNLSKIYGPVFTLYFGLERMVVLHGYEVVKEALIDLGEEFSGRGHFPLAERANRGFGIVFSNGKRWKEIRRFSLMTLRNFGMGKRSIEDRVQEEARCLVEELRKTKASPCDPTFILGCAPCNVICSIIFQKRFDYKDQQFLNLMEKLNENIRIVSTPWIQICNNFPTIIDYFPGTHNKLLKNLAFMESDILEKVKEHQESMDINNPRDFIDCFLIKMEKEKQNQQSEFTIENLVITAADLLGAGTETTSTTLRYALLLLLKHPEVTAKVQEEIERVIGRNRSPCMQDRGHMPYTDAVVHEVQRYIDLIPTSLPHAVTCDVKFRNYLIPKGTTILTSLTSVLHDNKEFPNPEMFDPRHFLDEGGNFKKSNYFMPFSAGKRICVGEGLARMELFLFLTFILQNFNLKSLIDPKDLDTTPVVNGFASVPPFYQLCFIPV
CYP2C19 inh: human CYP2C19 inhibition; P33261; CYP2C19 Supersomes, luciferin-H EGE luminescence, 30 min; inhibition, % at 5 µM; hit rate 21% among 96,000;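 active = CYP2C19 inhibition above a set limit at 5 µM in the primary screen, cut at about 50% in these data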
CD11b adhes inh: inhibitors of human CD11b/CD18 binding to fibrinogen. inhibition, % at 10 µM. K562 CD11b/CD18 adhesion to fibrinogen, ATPlite luminescence; Mn2+ added to activate the integrin. AID 1497. hit rate 0.54% among 93,000. P05107+P11215;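 active = primary inhibition of 50% or more at 10 µM, then 40% or more on retest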
CYP2C9 act: CYP2C9 (human) activation | P11712 | recombinant CYP2C9, luciferin-H conversion, luminescence; active compounds read high; factor 1 = untreated enzyme, 0 = blocked | activation factor at 5 µM | hit rate 1.4% among 96,000;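 active = activation factor of 2 or more for CYP2C9 at a 5 µM dose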
CYP2C9 inh: inhibitors of human CYP2C9; P11712; CYP2C9 Supersomes, luciferin-H conversion, luminescence; inhibition, % at 5 µM; hit rate 20% among 96,000; AID 777;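 active = blocking of liver enzyme CYP2C9 beyond about 50% at 5 µM, limit read from the data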
Numbers stand for hits; - = inactive; . = no result given.

SMILES | CD11b adhes enh | CYP2C19 act | CYP2C19 inh | CD11b adhes inh | CYP2C9 act | CYP2C9 inh
CC(C)C(=O)NC(Nc1ccccc1F)C(Cl)(Cl)Cl (centres undefined) | . | - | 54 | . | - | 59
COc1ccc(-c2csc(Nc3ncccc3C)n2)cc1OC | - | - | - | - | - | -
CCCn1nc(NC(=O)c2cccs2)c2cc3cc(OC)ccc3nc21 | - | - | - | - | - | 56.4
Cc1cccc2sc(NC(=O)CSCc3ccccc3)nc12 | - | - | - | - | - | -
O=S(Cc1cc(Sc2ccccc2)nc(-c2ccccc2)n1)c1ccccc1 (centres undefined) | - | - | 98.1 | - | - | 94.3
COc1ccc(N(C(=O)C(C)C)S(=O)(=O)c2ccc(Cl)cc2)cc1 | - | - | 97 | - | - | 88
C=CCNc1nc(N2CCOCC2)c(C#N)c2c1CN(C)CC2 | - | - | - | - | - | -
Cc1ccc(OC(F)F)c(NC(=O)Nc2cccc(C(F)(F)F)c2)c1 | - | - | - | - | - | -
CCOc1cc(C#N)c(NC(=O)c2cccnc2Cl)cc1OCC | - | - | - | - | - | 65
CCN(CC)CCCNC(=O)C1CCN(C(=O)c2cc3sccc3n2Cc2ccc(F)cc2)CC1 | - | - | - | - | - | -
CN(C)c1ccc(NC(=O)CN2CCN(CC(=O)Nc3ccc(F)cc3)CC2)cc1 | - | - | - | - | - | -
CCOc1cc(C(=O)OCC(=O)c2c[nH]c3ccccc23)ccc1OCC(=O)N1CCOCC1 | - | - | - | - | - | -
COc1ccc(C2C(C(C)=O)=C(O)C(=O)N2CCc2c[nH]c3ccccc23)cc1OC (centres undefined) | - | - | - | - | - | 89
CCCCN1C(=O)C(NC(=O)CC(C)C)(C(F)(F)F)C2=C1CC(C)(C)CC2=O (centres undefined) | . | - | - | . | - | -
CS(=O)CSc1nc2c(cc1C#N)CCCC2 (centres undefined) | - | - | - | - | - | -
CN(C(=O)Cn1nnc(-c2cccc(C(F)(F)F)c2)n1)C1CCCCC1 | . | - | - | . | - | -
CC(C)(C)N=Cc1cc(-c2ccccc2)sc1O | - | - | - | - | - | -
CCN1C(=O)CC(N2CCN(CC(=O)NC(C)C)CC2)C1=O (centres undefined) | . | - | - | . | - | -
COc1cc(C(=O)n2nc(C)cc2C)ccc1O | - | - | - | - | - | -
O=C(CN(Cc1ccco1)C(=O)CNS(=O)(=O)c1ccc(F)cc1)NCCc1ccccc1 | - | - | 65.4 | - | - | 61.0
O=C(CSc1ncn[nH]1)Nc1ccc(S(=O)(=O)N2CCCC2)cc1 | - | - | - | - | - | 61
COc1cc(/C=N/NC(=O)COc2ccccc2C)ccc1OC(=O)c1cccs1 | - | - | - | - | - | -
CC(C)Cn1cc(C(=O)N2CCN(c3ccccn3)CC2)c2c3ccccc3n(C)c2c1=O | - | - | - | - | - | 78
O=C(c1cc(S(=O)(=O)N2CCOCC2)ccc1F)N1CCN(Cc2ccccc2)CC1 | - | - | 75 | - | - | -
O=C(CCN1C(=O)c2ccccc2C1=O)Nc1ccc(-c2nc3ccccc3o2)cc1 | - | - | - | - | - | -
SMILES | CD11b adhes enh | CYP2C19 act | CYP2C19 inh | CD11b adhes inh | CYP2C9 act | CYP2C9 inh
COc1ccc2oc(=O)c(-c3nnc(NCc4ccco4)s3)cc2c1 | - | - | - | - | - | -
CCN(CC)S(=O)(=O)c1ccc(Oc2cccc(C(C)=O)c2)nc1 | - | - | 50.6 | - | - | -
COc1ccc(Br)cc1CN(C)CC(=O)Nc1c(Cl)cccc1Cl | - | . | . | - | . | .
CCOc1ccc(NC(=O)c2cc3c(=O)n(C)c4ccccc4c3n2C)cc1 | - | - | - | - | - | 84.0
COc1ccc(C2N(c3ccc(OC)cc3)C(=O)C3CCCN32)cc1 (centres undefined) | - | - | - | - | - | -
Cc1ccc(N(CC(O)CN2CCOCC2)S(=O)(=O)c2ccc3ccccc3c2)cc1 (centres undefined) | - | - | - | - | - | 52
CCC(=O)N1CCN(c2ccccc2NC(=O)COc2cc(C)ccc2C(C)C)CC1 | - | - | 93 | - | - | 96
Cc1ccc(C(=O)Nc2ccc(S(=O)(=O)N3CCc4ccccc4C3)cc2)o1 | - | - | 61.0 | - | - | -
O=C(NC1(C(F)(F)F)NC(=O)N(C2CCCC2)C1=O)C1CC1 (centres undefined) | - | - | - | - | - | -
CCOC(=O)C1CCN(C(=O)CSC2=NCCS2)CC1 | - | - | 59 | - | - | -
O=C(ONC1=NCCCCC1)c1c(F)cccc1F | - | - | 91 | - | - | -
Cc1occc1C(=O)NNC(=S)Nc1ccccc1 | - | - | - | - | - | -
CN1CCN(c2nc3nonc3nc2N2CCN(C)CC2)CC1 | - | - | - | - | - | -
CC(C)C(NS(=O)(=O)c1cccs1)C(=O)NCc1ccc2c(c1)OCO2 (centres undefined) | - | - | 94 | - | - | 84
CCNC(=S)NNC(=O)Cn1nc(C)cc1C | - | - | - | - | - | -
CS(=O)(=O)N1CCN(c2ccc(NC(=O)c3ccc(Br)o3)cc2)CC1 | - | - | - | - | - | -
O=C(c1ccc2ccccc2n1)N1CCN(c2ccccc2O)CC1 | - | - | 58 | - | - | -
Cc1onc(-c2ccccc2)c1C(=O)Nc1cccc2nsnc12 | - | - | - | - | - | -
O=C(Nc1ccc2nc(-c3cccs3)[nH]c2c1)c1cccs1 | - | - | 57 | - | - | 81
Cc1nc2ncnn2c(C)c1CCC(=O)N1CC(C)CC(C)C1 (centres undefined) | - | - | - | - | - | -
CCc1c(C)sc(NC(=O)OC)c1C(=O)N1CCCCC1 | - | - | 52 | - | - | -
COc1ccc2c(c1)c1ncn(CCc3ccccc3)c(=O)c1n2C | - | - | 58 | - | - | 92
O=C(c1ccc2nc(N3CCOCC3)sc2c1)N1CCC(Cc2ccccc2)CC1 | - | - | 80.5 | - | - | -
Cc1ccc2[nH]c3c(c2c1)CN(C(=O)CN1CCSCC1)CC3 | - | - | 50.9 | - | - | -
N#Cc1c2n(c3c(=O)n(Cc4ccc(Cl)cc4)cnc13)CCCC2 | - | - | 99.9 | - | - | 62.4
N#Cc1c(Sc2ncc(C(F)(F)F)cc2Cl)nsc1C/C=N\OCc1c(F)cccc1Cl | - | - | - | - | - | -
Cn1cnnc1SC(C(=O)c1ccccc1)c1ccccc1 (centres undefined) | - | - | 81 | - | - | -
COCC(=O)Nc1nnc(CCc2ccccc2)s1 | - | - | - | - | - | -
CN(C)CCNc1oc(COc2ccc(-c3ccccc3)cc2)nc1C#N | - | - | - | - | - | -
